Laboratory results taken from PubChem BioAssay (Tox21).
Records with an inconclusive call do not appear. Entries that show only a call come without a potency. Values without a mark were called inactive. Active and inactive are the calls of the source. The call rests on the fitted dose curve; in most records, active means well fitted curve in the direction sought with a large enough effect in the repeat runs; inconclusive means weak or mixed curves; inactive means no such curve, though single readings can be large; an effect the other way counts as inactive or inconclusive.

target: Cytochrome P450 1A2 (Homo sapiens) (UniProt P05177); assay: Cytochrome P450 Family 1 Subfamily A Member 2 (CYP1A2) small molecule antagonists: luciferase reporter qHTS assay (AID 1671199); conditions: P450-Glo CYP1A2 enzyme, luciferin luminescence, 1 h; series mostly up to 53 µM; further: potency means the concentration at half of the fitted maximal effect
Summary of the method: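 Inhibition of CYP1A2 conversion of proluciferin to luciferin, detected by luminescence. Reaction run 1 h at room temperature with NADPH regeneration after brief compound preincubation.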
Further: nearly all actives have a fitted effect of over 50% in size.

Cytochrome P450 1A2 (Homo sapiens), sequence (P05177 whole entry, looked up): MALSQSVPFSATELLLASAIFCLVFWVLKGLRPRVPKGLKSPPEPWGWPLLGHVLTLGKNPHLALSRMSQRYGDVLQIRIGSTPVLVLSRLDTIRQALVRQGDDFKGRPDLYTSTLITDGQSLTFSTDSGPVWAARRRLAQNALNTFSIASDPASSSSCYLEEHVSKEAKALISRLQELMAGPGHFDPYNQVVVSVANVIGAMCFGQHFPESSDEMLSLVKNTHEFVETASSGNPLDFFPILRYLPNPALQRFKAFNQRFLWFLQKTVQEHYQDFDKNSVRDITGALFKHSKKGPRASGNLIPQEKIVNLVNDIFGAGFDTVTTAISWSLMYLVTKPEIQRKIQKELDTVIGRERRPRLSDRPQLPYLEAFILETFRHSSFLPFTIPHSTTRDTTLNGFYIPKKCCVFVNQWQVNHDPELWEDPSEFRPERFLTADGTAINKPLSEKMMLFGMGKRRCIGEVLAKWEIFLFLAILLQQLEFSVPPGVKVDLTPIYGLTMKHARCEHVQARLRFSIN

| Compound | Potency |
| --- | --- |
| CC(C)(CCC(=O)O)C(=O)O | 28.6 µM (active) |
| C=CC(=O)OCCCl | 40.8 µM (active) |
| CC(=O)Oc1cccc(C)c1 | inactive |
| C1CCC2(CCCCO2)OC1 | inactive |
| C=CCCC(=O)O | inactive |
| CO[C@@]1(NC(=O)C(C(=O)O)c2ccc(O)cc2)C(=O)N2C(C(=O)O)=C(CSc3nnnn3C)CO[C@@H]21 (stereo not given in full) | inactive |
| CN(C)C(=O)Oc1cccc([N+](C)(C)C)c1 | inactive |
| Cc1ccnc(NS(=O)(=O)c2ccc(N)cc2)n1 | inactive |
| [Ca+2] | inactive |
| CCCC(C)C(=O)OCC (stereo not given) | inactive |
| CC(C)C1CCC(O)CC1 (stereo not given) | inactive |
| CC1=NN(c2cccc(S(=O)(=O)O)c2)C(=O)C1 | 44.8 µM (active) |
| CCNS(=O)(=O)c1ccc(C)cc1 | 41.1 µM (active) |
| C=CCOCC(O)CO (stereo not given) | inactive |
| CCCc1ncc(C[n+]2ccccc2C)c(N)n1 | inactive |
| CC1(C)[C@@H]2CC[C@@]1(C)[C@H](O)C2 | inactive |
| OCCCCCO | inactive |
| Cc1ccccc1N=C(N)N=C(N)N | inactive |
| O=C(O)CCCC[P+](c1ccccc1)(c1ccccc1)c1ccccc1 | inactive |
| COc1ccc2cc1Oc1cc3c(cc1OC)CC[N+](C)(C)[C@H]3Cc1ccc(cc1)Oc1c(OC)c(OC)cc3c1[C@@H](C2)[N+](C)(C)CC3 | inactive |
| CN1[C@@H]2CC[C@H]1CC(OC(=O)C(O)c1ccccc1)C2 (stereo not given in full) | inactive |
| CCCCCCCCCCCCCCCCCCO | inactive |
| O=C(O)Cc1csc(-c2ccc(Cl)cc2)n1 | inactive |
| Nc1ccn([C@@H]2O[C@H](CO)[C@@H](O)C2(F)F)c(=O)n1 | inactive |
| CC(C)CC(C)(N)C#N (stereo not given) | inactive |
| Nc1ccncc1N | inactive |
| C[N+](C)(CCOc1ccccc1)Cc1cccs1 | inactive |
| CN1CCN(c2cc3c(nn2)Oc2ccccc2N3C)CC1 | inactive |
| COc1ccccc1OCC1CNC(=O)O1 (stereo not given) | inactive |

target: Voltage-gated inwardly rectifying potassium channel KCNH2 (Homo sapiens) (UniProt Q12809); assay: Human Ether-a-go-go-Related Gene (hERG) channel small molecule antagonists: fluorescence cell-based qHTS assay (AID 1671200); conditions: hERG-U2OS cells, FluxOR thallium flux fluorescence; series mostly up to 76.8 µM;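 further: hERG-expressing U2OS cells given a thallium stimulus after FluxOR II dye loading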
Summary of the method: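 In this thallium-flux screen, overnight-cultured U2OS cells bearing the channel are dye-loaded in darkness for an hour, rested 10 min at room temperature, and then monitored kinetically at 480/540 nm for two minutes post-stimulus.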

Voltage-gated inwardly rectifying potassium channel KCNH2 (Homo sapiens), sequence (Q12809 whole entry, looked up): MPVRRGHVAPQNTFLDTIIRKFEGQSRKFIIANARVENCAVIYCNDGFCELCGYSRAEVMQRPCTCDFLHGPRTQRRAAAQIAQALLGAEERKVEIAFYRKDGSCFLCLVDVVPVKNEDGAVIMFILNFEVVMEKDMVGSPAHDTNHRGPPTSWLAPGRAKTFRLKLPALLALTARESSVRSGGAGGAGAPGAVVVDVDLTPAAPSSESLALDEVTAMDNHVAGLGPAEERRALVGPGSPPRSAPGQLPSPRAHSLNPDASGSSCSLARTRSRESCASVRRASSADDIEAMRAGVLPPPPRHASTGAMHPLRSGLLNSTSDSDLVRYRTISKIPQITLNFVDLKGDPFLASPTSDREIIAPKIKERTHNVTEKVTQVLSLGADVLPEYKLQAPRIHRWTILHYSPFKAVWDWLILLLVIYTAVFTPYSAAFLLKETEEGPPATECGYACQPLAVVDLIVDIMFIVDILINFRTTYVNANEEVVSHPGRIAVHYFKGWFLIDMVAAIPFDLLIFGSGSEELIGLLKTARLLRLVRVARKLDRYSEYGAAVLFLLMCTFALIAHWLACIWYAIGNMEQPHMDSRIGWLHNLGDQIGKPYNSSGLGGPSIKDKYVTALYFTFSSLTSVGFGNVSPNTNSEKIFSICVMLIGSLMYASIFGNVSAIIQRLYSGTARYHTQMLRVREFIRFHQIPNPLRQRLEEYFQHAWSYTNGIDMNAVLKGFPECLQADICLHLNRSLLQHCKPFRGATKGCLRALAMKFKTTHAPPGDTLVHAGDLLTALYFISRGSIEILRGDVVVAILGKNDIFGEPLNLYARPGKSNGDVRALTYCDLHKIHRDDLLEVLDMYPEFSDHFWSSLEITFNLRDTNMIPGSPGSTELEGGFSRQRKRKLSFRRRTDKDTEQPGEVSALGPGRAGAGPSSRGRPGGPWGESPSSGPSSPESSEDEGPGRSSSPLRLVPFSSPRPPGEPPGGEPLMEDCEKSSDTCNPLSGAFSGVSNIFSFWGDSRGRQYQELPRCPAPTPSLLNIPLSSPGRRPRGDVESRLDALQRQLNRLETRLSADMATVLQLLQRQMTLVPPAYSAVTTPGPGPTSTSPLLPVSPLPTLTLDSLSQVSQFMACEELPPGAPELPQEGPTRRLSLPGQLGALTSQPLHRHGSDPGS

| Compound | Potency | activity change, negative = inhibition |
| --- | --- | --- |
| C=CC(=O)OCCCl | inactive |  |
| CC(=O)Oc1cccc(C)c1 | inactive |  |
| C1CCC2(CCCCO2)OC1 | inactive |  |
| CCOc1c(N2CCOCC2)cnn(C)c1=O | inactive |  |
| COc1cc(C(=O)OC(COCCC(C)C)CN2CCOCC2)cc(OC)c1OC (stereo not given) | inactive |  |
| CO[C@@]1(NC(=O)C(C(=O)O)c2ccc(O)cc2)C(=O)N2C(C(=O)O)=C(CSc3nnnn3C)CO[C@@H]21 (stereo not given in full) | inactive |  |
| O=[N+]([O-])c1cncn1CCN1CCOCC1 | inactive |  |
| [Ca+2] | inactive |  |
| CC(C)C1CCC(O)CC1 (stereo not given) | inactive |  |
| NC(=O)NC1N=C([O][Al])NC1=O (stereo not given) | inactive |  |
| CC1=NN(c2cccc(S(=O)(=O)O)c2)C(=O)C1 | inactive |  |
| CCNS(=O)(=O)c1ccc(C)cc1 | inactive |  |
| C=CCOCC(O)CO (stereo not given) | inactive |  |
| CC1(C)[C@@H]2CC[C@@]1(C)[C@H](O)C2 | inactive |  |
| c1ccc2sc(SN3CCOCC3)nc2c1 | inactive |  |
| OCCCCCO | inactive |  |
| Cc1ccccc1N=C(N)N=C(N)N | inactive |  |
| COc1ccc2cc1Oc1cc3c(cc1OC)CC[N+](C)(C)[C@H]3Cc1ccc(cc1)Oc1c(OC)c(OC)cc3c1[C@@H](C2)[N+](C)(C)CC3 | inactive |  |
| CN1[C@@H]2CC[C@H]1CC(OC(=O)C(O)c1ccccc1)C2 (stereo not given in full) | inactive |  |
| O=C1c2ccccc2C(=O)c2cc(O)ccc21 | inactive |  |
| CCCCCCCCCCCCCCCCCCO | inactive |  |
| C=CCCCCCCCCC(=O)OCC | inactive |  |
| O=C(O)Cc1csc(-c2ccc(Cl)cc2)n1 | inactive |  |
| CC(C)CC(C)(N)C#N (stereo not given) | inactive |  |
| Cc1ccc(-c2ncc(Cl)cc2-c2ccc(S(C)(=O)=O)cc2)cn1 | inactive |  |
| CN1CCN(c2cc3c(nn2)Oc2ccccc2N3C)CC1 |  | 0.457% [at 15.8 µM] |
